{"source": "PubChem BioAssay (NCI)", "note": "Compounds without any hit were thinned out: in the full panel of roughly 83,000, 20% have a hit.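 48-hour exposure, single concentration, 96-well plates; percent growth endpoint where 0 means no net growth. Active: below 10.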 Active and inactive are the calls of the source.", "data": [{"tested_on": "HOP-92 NSCLC", "assay": "NCI-60 one-dose screen, 48 h (100 = growth as untreated, 0 = no growth, -100 = all killed)", "conditions": "1 µM", "experimental": "(§1) Growth inhibition of the HOP-92 human Non-Small Cell Lung tumor cell line is measured as a screen for anti-cancer activity. Cells are grown in 96 well plates and exposed to the test compound for 48 hours. Compounds are tested at a single concentration, which is 10^-5 M for most compounds. The reported endpoint is percent growth (GI% or GIPRCNT), where numbers from 0 - 100% represent growth inhibition, and numbers from -100% - 0 represent cell death. For example, a value of 40 represents 60% growth inhibition. A value of 0 means no net growth occurred over the course of the experiment. A value of -40 indicates 40% of cells at the beginning of the experiment died by the end of the experiment. A value of -100 means all cells are dead at the end of the experiment.\n(§2) NCI-60 Human Tumor Cell Lines Screen was performed using the standard one-dose NCI protocol, which is described in more detail at https://dtp.cancer.gov/discovery_development/nci-60/default.htm.\n(§3) Compounds with GIPRCNT values below 10 were considered active. Activity score was based on GIPRCNT using the following formula: […]\n(§4) Score is 0 for GIPRCNT values of 100 or above, 50 for GIPRCNT values of 0, and 100 for GIPRCNT values of -100.", "values": [{"compound": "CC/C(=C(\\c1ccc(O)cc1)c1ccc(OCCNC)cc1)c1ccccc1", "growth": "80.2% (inactive)"}]}, {"tested_on": "HOP-92 NSCLC", "assay": "NCI-60 one-dose screen, 48 h (100 = growth as untreated, 0 = no growth, -100 = all killed)", "conditions": "10 µM", "experimental": "as §1, §2, §3, §4", "values": [{"compound": "CC/C(=C(\\c1ccc(O)cc1)c1ccc(OCCNC)cc1)c1ccccc1", "growth": "65.1% (inactive)"}]}, {"tested_on": "HOP-92 NSCLC", "assay": "NCI-60 one-dose screen, 48 h (100 = growth as untreated, 0 = no growth, -100 = all killed)", "conditions": "10 µM unless noted", "experimental": "as §1, §2, §3, §4", "values": [{"compound": "O=C(CSc1nnc(-c2ccc(-c3nc4ccccc4[nH]3)cc2)o1)Nc1ccccc1", "growth": "54.1% (inactive)"}, {"compound": "Cc1cc(Cl)ccc1NC(=O)Nc1ccc(-c2ccc3c(c2)NC(=O)/C3=C\\c2ccc[nH]2)cc1", "growth": "115% (inactive)"}, {"compound": "COc1c(B(O)O)cc(F)cc1-c1nc2ccc3[nH]ncc3c2c2c1COCC2", "growth": "18.1% (inactive)"}, {"compound": "Cn1cc(-c2cc3nc(-c4cn(C)c5ncc(Br)cc45)cc(N)n3n2)c2cc(F)ccc21", "growth": "-18.3% (active)"}, {"compound": "Cc1ccc(C(=O)C[n+]2cccc3c4ccccc4ccc32)cc1", "growth": "-8.04% (active)"}, {"compound": "Cc1cccc(NCC(=O)N2CCN(c3ncnc4c3cnn4-c3ccccc3)CC2)c1", "growth": "50.6% (inactive)"}, {"compound": "Cc1nn(-c2ccccc2)c2nc(C)n(C(=O)N/N=C/c3cccc([N+](=O)[O-])c3)c(=O)c12", "growth": "103% (inactive)"}, {"compound": "CCOc1ccc(-c2cc(-c3cc(C(C)C)c(O)cc3C)nn2-c2ccc(S(N)(=O)=O)cc2)cc1", "growth": "47.4% (inactive)"}, {"compound": "COc1ccc(/C=C/C(=O)c2ccc(OC)c(S(N)(=O)=O)c2)c(C(F)(F)F)c1", "growth": "6.4% (active)"}, {"compound": "COC(=O)c1cc(C(C)=O)n2c3ccccc3c3ccccc3c12", "growth": "28.1% (inactive)"}, {"compound": "CCOC(=O)c1ccc(NC(=S)NC(=O)c2ccc(NC(=O)C(C)C)cc2OC)cc1", "growth": "33.6% (inactive)"}, {"compound": "COc1ccccc1NC(=O)N/N=C/c1c[nH]c2ccccc12", "growth": "47.7% (inactive)"}, {"compound": "Cc1cc(=O)oc2cc(OCC(O)CNN3C(=O)c4cccc5c(N6CCN(C)CC6)ccc(c45)C3=O)ccc12", "note": "(stereo not given)", "growth": "68.3% (inactive)"}, {"compound": "COc1cc2cc(C(=O)N3C[C@@H](CCl)c4c3cc(OC(=O)N(CCC(=O)N3CCN(C)CC3)C3CCCCC3)c3ccccc43)[nH]c2c(OC)c1OC", "growth": "-71% (active)"}, {"compound": "Cc1ccc(C(=O)Nc2cc(-n3ccnc3)cc(C(F)(F)F)c2)cc1-n1cc(-c2cnc3cccnn23)nn1", "growth": "78.8% (inactive)"}, {"compound": "O=C(CSc1nc2c(c(=O)[nH]1)CCCC2)Nc1ccccc1C(=O)O", "growth": "117% (inactive)"}, {"compound": "Cc1ccc2nc(COc3ccc(C(=O)NNC(=O)Nc4ccc(Cl)c(C(F)(F)F)c4)cc3)[nH]c2c1", "growth": "-22.6% (active)"}, {"compound": "O=c1c(-c2nc(-c3ccccc3)c(-c3ccccc3)[nH]2)coc2ccc(F)cc12", "growth": "88.1% (inactive)"}, {"compound": "CCOC(=O)/C(F)=C/C1CC1C(c1ccccc1)c1ccccc1", "note": "(stereo not given)", "growth": "84.1% (inactive)"}, {"compound": "O=C(Nc1ccc(Cl)c(C(F)(F)F)c1)N1CCN(c2cc(-c3cn(-c4ccccc4)nc3-c3cccc(O)c3)ccn2)CC1", "growth": "-2.61% (active)"}, {"compound": "COc1cc(C2C(C(=O)OCc3ccccc3)=C(C)Nc3nc4ccccc4n32)cc(OC)c1OC", "note": "(stereo not given)", "growth": "-0.272% (active)"}, {"compound": "Cc1ccc(-c2cc(C(=O)N=Nc3c(O)[nH]c4ccc(F)cc34)c3ccccc3n2)cc1", "growth": "104% (inactive)"}, {"compound": "Cc1cn(-c2cc(NC(=O)c3ccc(C)c(-n4cc(-c5cnc6cccnn56)nn4)c3)cc(C(F)(F)F)c2)cn1", "growth": "53.9% (inactive)"}, {"compound": "COc1ccc(-c2nc3ccc(-c4nnc(SCc5ccccc5)o4)cc3[nH]2)cc1", "growth": "20.9% (inactive)"}, {"compound": "COc1ccc(-n2c(NC(=O)N3CCN(C)CC3)c(C#N)c3ccccc32)cc1", "growth": "44% (inactive)"}, {"compound": "COc1ccc(-c2cc(C)nc3[nH]c(=O)sc23)cc1", "growth": "16.3% (inactive)"}, {"compound": "Cc1nn(-c2ccccc2)c2nc(C)n(CC(=O)N/N=C/c3cccc([N+](=O)[O-])c3)c(=O)c12", "growth": "91.9% (inactive)"}, {"compound": "COc1ccc(N=Nc2c(N)nn3c(N)c(C#N)c(-c4ccc(F)cc4)nc23)cc1", "growth": "-3.02% (active)"}, {"compound": "O=C1c2cccc3c(N4CCN(Cc5ccccc5)CC4)ccc(c23)C(=O)N1c1cccc(-c2nn(-c3ccccc3)cc2-c2nc3ccccc3s2)c1", "growth": "105% (inactive)"}, {"compound": "ClC(Cn1ncc2c(Nc3cccc(Br)c3)nc(SCCN3CCOCC3)nc21)c1ccc(Br)cc1", "note": "(stereo not given)", "growth": "-18.9% (active)"}, {"compound": "Cc1oc(-c2ccccc2)nc1CN[C@@H]1C[C@@H]2C[C@H]([C@H]1C)C2(C)C", "growth": "-11.4% (active)"}, {"compound": "O=C1Nc2ccccc2/C1=C/C(=O)c1cc2ccccc2oc1=O", "growth": "119% (inactive)"}, {"compound": "O=C1N/C(=N\\c2nccs2)S/C1=C\\c1ccc([N+](=O)[O-])cc1", "growth": "16.7% (inactive)"}, {"compound": "Oc1ccc(Cl)c(Nc2nc(SCCN3CCOCC3)nc3c2cnn3CC(Cl)c2ccc(Br)cc2)c1", "note": "(stereo not given)", "growth": "-6.99% (active)"}, {"compound": "N#Cc1ccc(C(=O)CSc2nc3c(c(Nc4ccc(S(N)(=O)=O)cc4)n2)CCC3)cc1", "growth": "14.1% (inactive)"}, {"compound": "Cn1cc(-c2cc(N)n3nc(-c4c[nH]c5ccc(Cl)cc45)cc3n2)c2cccnc21", "growth": "-70.5% (active)"}, {"compound": "O=C1c2cccc3c(N4CCN(c5ccccc5)CC4)ccc(c23)C(=O)N1c1cccc(-c2nn(-c3ccccc3)cc2-c2nc3ccccc3s2)c1", "growth": "120% (inactive)"}, {"compound": "O=C(CSc1nc2sc3c(c2c(=O)n1-c1ccc(Cl)cc1)CCCC3)NNC(=O)c1ccc(Br)cc1", "growth": "61.2% (inactive)"}]}]}
